NALP1 yeast inh: NALP1 inflammasome inhibitors in reconstituted yeast, colorimetric, S. cerevisiae, triplicate retest; actives 0.61% (n = 280,000); inhibition, % at 10 µM; AID 2071, 2009; S. cerevisiae NALP1/ASC/caspase-1 growth, X-gal OD620, 72 h; in the data active = inhibition mostly above about 24%, no sharp cut-off; inactive = mostly below about 32%
OPRM1-OPRD1 inv: inverse agonists of MOR-DOR heterodimerization, primary screen, cell-based, luminescence | actives 0.21% (n = 340,000) | inhibition, % at 9.3 µM | AID 504357, 2011 | Mu-type opioid receptor (Homo sapiens) + Delta-type opioid receptor (Homo sapiens), … | cell-based MOR-DOR heterodimer luminescence, inverse agonism; in the data active = inhibition above about 22%, passing the limit was not always enough;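 also: 0% = cells with DMSO and 100% = wells without cells with DMSO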
PolyA inhibitor: polyadenylation inhibitors in yeast reporter cells, primary screen, luminescence, S. cerevisiae | S. cerevisiae SKY197-pL101 polyadenylation reporter, beta-gal luminescence; efflux-impaired pdr1/pdr3 knockout yeast; score 100 = 6 SD above DMSO | activity score, % at 12 µM | actives 0.02% (n = 300,000) | AID 1875, 2009;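 active = lowest replicate activity score at least 50, where 100 means six control SD above control mean; inconclusive = lowest score under 50 but half or more replicates reach 50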;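 also: yeast exposed to compound for 9 h at 30 °C; higher score means more reporter readthrough which indicates perturbed polyadenylation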
OPRM1-OPRD1 ag: agonists of OPRM1-OPRD1 heterodimerization, primary screen, cell-based, luminescence; actives 0.3% (n = 340,000); Mu-type opioid receptor (Homo sapiens) + Delta-type opioid receptor (Homo sapiens), …; cells; activation, % at 9.3 µM; in the data active = activation above about 18%;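 also: 0% = vehicle-treated cells and 100% = reference agonist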
HTR5A ag ctr: HTR5A agonists in luminescence cell assay, primary screen, counter-screen for OPRM1-OPRD1 heterodimer agonist project, full-deck HTS; 5-hydroxytryptamine receptor 5A (Homo sapiens), P47898; cell-based; activation, % at 9.3 µM; actives 0.61% (n = 340,000); AID 504692, 2011; in the data active = activation mostly above about 9.5%, no sharp cut-off; inactive = mostly below about 7.6%;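 also: 0% = cells with vehicle only and 100% = reference agonist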
HTR5A inv ctr: HTR5A inverse agonists in luminescence cell assay, primary screen, counter-screen for OPRM1-OPRD1 heterodimer inverse agonist project, full-deck HTS; 5-hydroxytryptamine receptor 5A (Homo sapiens), P47898; HTR5A cell line, inverse agonism; actives 0.083% (n = 340,000); inhibition, % at 9.3 µM; in the data active = inhibition mostly above about 23%, no sharp cut-off; inactive = mostly below about 18%;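 also: 0% = cells with DMSO and 100% = no-cell wells with DMSO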
The depositor's hits bear a star; ? = inconclusive; · = no result shown. The list is not random: actives were taken first. Their share in the collection is about 1.6%.

SMILES	NALP1 yeast inh	OPRM1-OPRD1 inv	PolyA inhibitor	OPRM1-OPRD1 ag	HTR5A ag ctr	HTR5A inv ctr
Cc1ccc(C2SCC(=O)Nc3c2c(=O)[nH]n3C2CCOC(C)(C)C2)cc1 (stereo not drawn)	36.2	11.5	-10.4	-2.7	-3.4	8.6
C[C@]12CCC3C(CC[C@H]4C[C@H](O)CC[C@]34C)C1CCC2=O (stereo partly drawn)	·	-7.9	·	1.5	-2.8	11.4
CN1CCC(c2c[nH]c3ccc(O)cc23)CC1	·	-1.5	·	0.3	29.2	-72.2
O=C1NC(=S)SC1=Cc1ccc(N(CCCl)CCCl)cc1	·	14.2	·	-3.2	-1.9	7.3
O=C(CN1CCCCC1)c1ccc(OC(F)F)cc1	28.4	13.1	-2.0	-2.5	6.6	-16.7
c1cncc(CNC2CCCC2)c1	29.8*	11.3	4.1	-2.2	-4.1	10.0
C[C@H]1C[C@@H](C)C(=O)[C@@H]([C@H](O)CC2CC(=O)NC(=O)C2)C1	100.1*	11.6	6.6	-2.1	-1.3	-18.6
COC(=O)C1=C(c2cccc(C#N)c2)C[C@@H]2CC[C@H]1N2C(=O)N1CCc2cc(OC)c(OC)cc2C1	·	12.3	·	-2.2	5.5	9.9
C1CCC2CCCCC2C1 (stereo not drawn)	·	9.8	·	-1.8	0.8	-3.4
CCCCN(Cc1ccccc1)C1CCN(CCc2ccccc2)CC1	48.5*	-53.5	-5.7	10.3	-1.1	-8.2
N#CC1c2ccccc2-n2nncc2CN1S(=O)(=O)c1ccc(Cl)cc1 (stereo not drawn)	·	-2.9	·	0.6	-2.9	10.1
CCCC(CCC)C(=O)OC[N+](C)(C)CCOC(=O)C(O)(c1ccccc1)C1CCCC1 (stereo not drawn)	27.5*	10.1	-0.5	-1.5	-1.2	3.6
COC1CCC(OC2CC(C3(C)CCC4(CC(O)C(C)C(C(C)/C=C(\C)C(=O)C(C)CC(C)C(=O)O)O4)O3)OC3(OC(C4OC(O)(CO)C(C)CC4C)CC3C)C2C)OC1C (stereo not drawn)	·	-83.7	·	19.1*	7.9	-30.1
CN(C)C(=S)SSC(=S)N(C)C	64.3*	10.2	7.5	-1.8	3.8	-38.9
CC1OC(OC2C(O)CC(OC3C(O)CC(OC4CCC5(C)C(CCC6C5CCC5(C)C(C7=CC(=O)OC7)C(O)CC65O)C4)OC3C)OC2C)CC(O)C1O (stereo not drawn)	·	-320.0	·	62.2*	19.4*	-76.0
CCCCn1c(O)c(C(CC)=NCCN2CCOCC2)c(=O)[nH]c1=O	44.1*	3.2	2.2	-0.6	10.8	-35.0
CC[C@@H]1C=CC=CC[C@H](C)[C@@H](O)[C@@H](C)C(=O)[C@H](C)[C@@H](O)[C@H](C)C(=O)[C@H](C)[C@@H](O)[C@H](C)C=CC(=O)O[C@H]2[C@@H](C)[C@@H](CC1)O[C@@]1(CC[C@@H](C)[C@@H](C[C@H](C)O)O1)[C@@H]2C	·	·	1.1	·	·	·
Cc1cc(C(=O)N=Nc2c(O)n(C)c3ccccc23)c(C)o1	16.7	14.1	-6.7	-2.8	2.2	-5.8
CNC(=S)N1CCn2cccc2C1c1cccnc1 (stereo not drawn)	-6.9	13.6	-4.0	-2.9	10.4*	-26.9
Cc1ccc(OP2(=O)Nc3cc(C)c(C)cc3S2)cc1 (stereo not drawn)	·	-7.6	·	1.6	1.4	-5.5
COc1ccc2oc3c(c2c1)NC(=O)CN=C3c1ccccc1	22.9*	-4.2	-5.7	0.8	1.0	3.4
NC(=S)N/N=C/c1coc2ccccc2c1=O	22.8	10.2	-13.9	-2.0	-1.4	3.7
COc1ccccc1C(=O)Nc1ccc2c(c1)CC1(C(=O)N(C)C(=O)N(C)C1=O)C1CCCN21 (stereo not drawn)	-1.5	6.0	-3.7	-1.1	1.7	-6.8
COc1ccc2c(c1)NP(=S)(Oc1ccccc1)N2 (stereo not drawn)	2.8	-4.0	-14.8	0.9	9.4*	-33.3
CC1CCCC(C)N1/N=C/c1c[nH]c2ccc(Br)cc12 (stereo not drawn)	65.2*	-32.5	-9.4	6.8	6.2	-27.9
O=C1CN=C(c2ccc(Cl)cc2)c2oc3ccccc3c2N1	·	·	28.4	·	·	·
Nc1c2c(nc3sc4c(c13)CCCCC4)CCCC2	66.9*	-3.3	10.9	0.6	-2.7	9.3
